These results are taken from PubChem BioAssay.

Structures are written as SMILES. A number with no mark means an inactive call. No rule for the calls is given here.

In the first assay the test system is Aerobactin synthetase IucA (Klebsiella pneumoniae hvKP1). The assay can be described thus: IucA enzyme inhibition, primary screen, biochemical, Spectrum library (AID 1346200).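 Also: 100% = wells without compound and 0% = wells lacking enzyme.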 The settings on record: malachite green pyrophosphate, A620, at 8 µM, active compounds read low.
Regarding `Cc1nc2ccccn2c(=O)c1CCN1CCC(C(=O)c2ccc(F)cc2)CC1`, the activity remaining was 120%. `Cc1ccnc(NS(=O)(=O)c2ccc(N)cc2)n1`: the activity remaining is 122%.

Regarding `Nc1nc2c(c(=O)[nH]1)N(C=O)C(CNc1ccc(C(=O)N[C@@H](CCC(=O)O)C(=O)O)cc1)CN2` (stereo partly drawn), the activity remaining is 104%.

Take `CCc1cccc2c3c([nH]c12)C(CC)(CC(=O)O)OCC3` (stereo not drawn): the activity remaining is 116%.

In another assay the test system is Aerobactin synthetase IucA (Klebsiella pneumoniae, hypervirulent). The assay can be described thus: biochemical IucA inhibition screen of LOPAC library by absorbance (AID 1346212).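 Also: 100% = no compound wells and 0% = no enzyme wells.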 The note with it: IucA enzyme assay, absorbance (OD) readout; active compounds read low;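 tested at 8 µM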.
The term remaining activity denotes the signal under treatment as a percentage of the control signal. With `CN1CCC(=C2c3ccccc3CC(=O)c3sccc32)CC1`, the remaining activity is 112%. In the case of `Cn1c(=O)c2c(ncn2C)n(C)c1=O`, the remaining activity is 113%. As to `CC(C)COCC(CN(Cc1ccccc1)c1ccccc1)N1CCCC1` (stereo not drawn), the remaining activity was 91.4%. On the same count and under the same terms, with `COc1cc2nc(N3CCN(C(=O)c4ccco4)CC3)nc(N)c2cc1OC` the figure was 84.9%. On the same count and under the same terms, then `C=C[C@H]1CN2CC[C@H]1C[C@@H]2[C@@H](O)c1ccnc2ccc(OC)cc12`, with 115%; and `CSc1ccc2c(c1)N(CCC1CCCCN1C)c1ccccc1S2` (stereo not drawn), with 91.4%; and `O=C(/C=C/c1ccc(O)c(O)c1)OCCc1ccccc1`, with 105%.

On to `Cc1nc2ccccn2c(=O)c1CCN1CCC(C(=O)c2ccc(F)cc2)CC1`, for which the remaining activity is 101%.

On to `CCc1cccc2c3c([nH]c12)C(CC)(CC(=O)O)OCC3` (stereo not drawn), for which the remaining activity was 116%.
